Data taken from the supplement of paper PMC11732987, “Enantioselective OTUD7B fragment discovery through chemoproteomics screening and high-throughput optimisation” (Communications Chemistry, 2025).

Legend:
Assay in all cases: log2 ratio of Biotin-Ahx-Ub-VS probe labelling (fragment/DMSO); higher = less target engagement (more negative = stronger competition), active = hit call of the paper (q ≤ 0.05, log2 ratio ≤ -1)
Details in all cases: compound concentration: 200 uM; treatment time: 3 h
[1] = target: USP34 (UniProt Q70CQ2)
How it was run: (§1)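 Each value is an average log2 ratio of fragment to vehicle, tested by unpaired t-test. The underlying Spectronaut label-free quantities were global-median-normalised, and only proteins with ≥2 unique peptides were included. Triplicate HEK293T lysate samples (495 µg) were exposed to fragment at 200 µM or vehicle for 3 h, then to Biotin-Ahx-Ub-VS at 0.5 µM final for 1 h, before NeutrAvidin enrichment of labelled DUBs, LysC and trypsin digestion, and diaPASEF LC-MS/MS.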

[2] = target: T1, USP36 (UniProt Q9P275)
T1 sequence (whole entry): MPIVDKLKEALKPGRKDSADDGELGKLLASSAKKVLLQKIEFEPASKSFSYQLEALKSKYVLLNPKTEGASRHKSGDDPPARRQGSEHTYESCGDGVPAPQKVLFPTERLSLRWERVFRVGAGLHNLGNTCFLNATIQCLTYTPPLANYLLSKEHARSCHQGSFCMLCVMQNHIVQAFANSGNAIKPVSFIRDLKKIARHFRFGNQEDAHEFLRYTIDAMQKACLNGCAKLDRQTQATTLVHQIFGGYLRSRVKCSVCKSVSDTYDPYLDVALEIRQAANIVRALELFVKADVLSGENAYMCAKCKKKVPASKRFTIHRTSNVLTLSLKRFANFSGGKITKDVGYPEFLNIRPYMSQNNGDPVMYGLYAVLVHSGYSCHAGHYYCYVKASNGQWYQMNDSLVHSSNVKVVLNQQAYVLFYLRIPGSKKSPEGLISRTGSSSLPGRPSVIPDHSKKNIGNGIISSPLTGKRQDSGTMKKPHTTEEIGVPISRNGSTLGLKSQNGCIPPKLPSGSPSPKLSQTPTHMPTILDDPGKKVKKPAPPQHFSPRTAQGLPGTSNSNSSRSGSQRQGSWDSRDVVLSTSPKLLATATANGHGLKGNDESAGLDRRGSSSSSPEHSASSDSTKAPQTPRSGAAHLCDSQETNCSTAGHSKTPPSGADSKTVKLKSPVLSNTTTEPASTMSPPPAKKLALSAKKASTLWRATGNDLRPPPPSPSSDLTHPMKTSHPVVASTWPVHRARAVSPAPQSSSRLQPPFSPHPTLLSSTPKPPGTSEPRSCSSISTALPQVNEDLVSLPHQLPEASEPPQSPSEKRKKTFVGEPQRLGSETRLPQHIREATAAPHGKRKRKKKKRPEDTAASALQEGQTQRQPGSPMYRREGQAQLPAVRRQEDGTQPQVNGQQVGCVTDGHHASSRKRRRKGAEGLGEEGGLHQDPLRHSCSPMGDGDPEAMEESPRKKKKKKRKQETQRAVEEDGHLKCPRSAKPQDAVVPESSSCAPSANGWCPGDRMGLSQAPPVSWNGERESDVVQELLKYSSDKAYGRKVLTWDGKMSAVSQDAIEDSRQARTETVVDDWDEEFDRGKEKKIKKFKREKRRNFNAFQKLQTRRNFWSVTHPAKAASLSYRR
How it was run: as §1

[3] = target: T2, USP38 (UniProt Q8NB14)
T2 sequence (whole entry): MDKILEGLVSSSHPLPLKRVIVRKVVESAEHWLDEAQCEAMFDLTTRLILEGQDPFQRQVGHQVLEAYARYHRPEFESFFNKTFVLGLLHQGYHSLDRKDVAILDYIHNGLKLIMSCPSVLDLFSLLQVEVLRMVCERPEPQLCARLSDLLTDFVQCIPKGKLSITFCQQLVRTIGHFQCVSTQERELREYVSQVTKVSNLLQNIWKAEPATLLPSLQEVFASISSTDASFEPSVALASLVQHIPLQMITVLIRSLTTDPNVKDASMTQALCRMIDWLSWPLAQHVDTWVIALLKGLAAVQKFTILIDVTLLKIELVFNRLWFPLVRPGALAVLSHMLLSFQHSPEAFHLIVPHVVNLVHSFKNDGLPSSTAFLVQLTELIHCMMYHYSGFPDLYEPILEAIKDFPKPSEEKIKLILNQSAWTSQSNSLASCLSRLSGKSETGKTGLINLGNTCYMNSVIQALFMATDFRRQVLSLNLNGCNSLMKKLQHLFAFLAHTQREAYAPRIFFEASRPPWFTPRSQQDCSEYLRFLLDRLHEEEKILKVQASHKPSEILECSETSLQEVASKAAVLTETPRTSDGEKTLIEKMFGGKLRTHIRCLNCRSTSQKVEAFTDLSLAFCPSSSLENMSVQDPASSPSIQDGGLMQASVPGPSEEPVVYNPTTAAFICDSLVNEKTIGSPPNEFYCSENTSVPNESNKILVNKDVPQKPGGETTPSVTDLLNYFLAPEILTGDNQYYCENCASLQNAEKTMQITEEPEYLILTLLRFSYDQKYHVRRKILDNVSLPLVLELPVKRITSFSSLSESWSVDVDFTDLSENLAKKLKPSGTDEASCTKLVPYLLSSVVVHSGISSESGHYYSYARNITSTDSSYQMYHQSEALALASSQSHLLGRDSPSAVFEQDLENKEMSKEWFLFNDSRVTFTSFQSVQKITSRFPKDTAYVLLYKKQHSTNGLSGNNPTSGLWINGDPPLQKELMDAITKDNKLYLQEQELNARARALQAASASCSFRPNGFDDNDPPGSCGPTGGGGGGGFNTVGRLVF
How it was run: as §1

[4] = target: T3, USP39 (UniProt Q53GS9)
T3 sequence (whole entry): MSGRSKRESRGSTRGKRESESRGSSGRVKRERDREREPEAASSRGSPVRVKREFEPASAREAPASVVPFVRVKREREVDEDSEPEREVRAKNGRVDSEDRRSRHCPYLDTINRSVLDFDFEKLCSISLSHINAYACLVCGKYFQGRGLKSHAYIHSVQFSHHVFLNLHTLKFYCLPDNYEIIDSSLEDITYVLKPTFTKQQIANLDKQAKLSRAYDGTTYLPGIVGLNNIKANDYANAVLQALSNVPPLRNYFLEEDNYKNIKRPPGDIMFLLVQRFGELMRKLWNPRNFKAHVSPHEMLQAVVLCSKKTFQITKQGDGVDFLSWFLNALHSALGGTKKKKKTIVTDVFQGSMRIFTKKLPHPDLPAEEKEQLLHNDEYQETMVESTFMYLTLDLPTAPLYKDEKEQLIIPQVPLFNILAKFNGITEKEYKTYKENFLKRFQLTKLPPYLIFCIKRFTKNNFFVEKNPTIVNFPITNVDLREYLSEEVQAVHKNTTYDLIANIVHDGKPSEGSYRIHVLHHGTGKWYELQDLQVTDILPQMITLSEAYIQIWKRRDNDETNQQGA
How it was run: as §1

[5] = target: T4, USP4 (UniProt Q13107)
T4 sequence (whole entry): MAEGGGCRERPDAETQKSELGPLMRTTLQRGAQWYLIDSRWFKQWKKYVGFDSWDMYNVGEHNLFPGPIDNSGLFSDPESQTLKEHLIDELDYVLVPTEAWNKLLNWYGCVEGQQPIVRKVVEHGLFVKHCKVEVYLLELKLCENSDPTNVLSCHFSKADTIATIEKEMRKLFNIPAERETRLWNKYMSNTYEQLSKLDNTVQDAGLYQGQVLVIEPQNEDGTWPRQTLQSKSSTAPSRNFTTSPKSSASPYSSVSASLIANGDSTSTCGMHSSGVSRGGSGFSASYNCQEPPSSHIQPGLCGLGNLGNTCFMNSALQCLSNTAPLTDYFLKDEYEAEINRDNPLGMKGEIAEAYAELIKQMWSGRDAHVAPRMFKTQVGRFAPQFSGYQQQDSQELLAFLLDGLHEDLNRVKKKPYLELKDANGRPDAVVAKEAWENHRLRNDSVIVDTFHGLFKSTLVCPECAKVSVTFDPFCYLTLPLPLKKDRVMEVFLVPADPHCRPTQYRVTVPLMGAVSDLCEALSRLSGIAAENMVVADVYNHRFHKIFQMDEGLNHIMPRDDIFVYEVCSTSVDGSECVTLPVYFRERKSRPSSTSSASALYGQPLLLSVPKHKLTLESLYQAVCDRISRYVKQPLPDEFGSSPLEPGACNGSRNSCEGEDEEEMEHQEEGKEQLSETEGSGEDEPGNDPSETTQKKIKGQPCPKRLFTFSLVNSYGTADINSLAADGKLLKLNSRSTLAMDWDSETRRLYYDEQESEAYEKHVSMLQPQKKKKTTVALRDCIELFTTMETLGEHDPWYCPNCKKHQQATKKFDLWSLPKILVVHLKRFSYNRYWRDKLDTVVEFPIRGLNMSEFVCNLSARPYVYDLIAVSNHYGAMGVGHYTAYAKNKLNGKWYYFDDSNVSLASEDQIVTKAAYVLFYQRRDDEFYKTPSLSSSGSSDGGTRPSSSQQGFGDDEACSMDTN
How it was run: as §1

Measured: log2 ratio of Biotin-Ahx-Ub-VS probe labelling

Sequence of USP34 (Q70CQ2 whole entry, the tested form may be a part): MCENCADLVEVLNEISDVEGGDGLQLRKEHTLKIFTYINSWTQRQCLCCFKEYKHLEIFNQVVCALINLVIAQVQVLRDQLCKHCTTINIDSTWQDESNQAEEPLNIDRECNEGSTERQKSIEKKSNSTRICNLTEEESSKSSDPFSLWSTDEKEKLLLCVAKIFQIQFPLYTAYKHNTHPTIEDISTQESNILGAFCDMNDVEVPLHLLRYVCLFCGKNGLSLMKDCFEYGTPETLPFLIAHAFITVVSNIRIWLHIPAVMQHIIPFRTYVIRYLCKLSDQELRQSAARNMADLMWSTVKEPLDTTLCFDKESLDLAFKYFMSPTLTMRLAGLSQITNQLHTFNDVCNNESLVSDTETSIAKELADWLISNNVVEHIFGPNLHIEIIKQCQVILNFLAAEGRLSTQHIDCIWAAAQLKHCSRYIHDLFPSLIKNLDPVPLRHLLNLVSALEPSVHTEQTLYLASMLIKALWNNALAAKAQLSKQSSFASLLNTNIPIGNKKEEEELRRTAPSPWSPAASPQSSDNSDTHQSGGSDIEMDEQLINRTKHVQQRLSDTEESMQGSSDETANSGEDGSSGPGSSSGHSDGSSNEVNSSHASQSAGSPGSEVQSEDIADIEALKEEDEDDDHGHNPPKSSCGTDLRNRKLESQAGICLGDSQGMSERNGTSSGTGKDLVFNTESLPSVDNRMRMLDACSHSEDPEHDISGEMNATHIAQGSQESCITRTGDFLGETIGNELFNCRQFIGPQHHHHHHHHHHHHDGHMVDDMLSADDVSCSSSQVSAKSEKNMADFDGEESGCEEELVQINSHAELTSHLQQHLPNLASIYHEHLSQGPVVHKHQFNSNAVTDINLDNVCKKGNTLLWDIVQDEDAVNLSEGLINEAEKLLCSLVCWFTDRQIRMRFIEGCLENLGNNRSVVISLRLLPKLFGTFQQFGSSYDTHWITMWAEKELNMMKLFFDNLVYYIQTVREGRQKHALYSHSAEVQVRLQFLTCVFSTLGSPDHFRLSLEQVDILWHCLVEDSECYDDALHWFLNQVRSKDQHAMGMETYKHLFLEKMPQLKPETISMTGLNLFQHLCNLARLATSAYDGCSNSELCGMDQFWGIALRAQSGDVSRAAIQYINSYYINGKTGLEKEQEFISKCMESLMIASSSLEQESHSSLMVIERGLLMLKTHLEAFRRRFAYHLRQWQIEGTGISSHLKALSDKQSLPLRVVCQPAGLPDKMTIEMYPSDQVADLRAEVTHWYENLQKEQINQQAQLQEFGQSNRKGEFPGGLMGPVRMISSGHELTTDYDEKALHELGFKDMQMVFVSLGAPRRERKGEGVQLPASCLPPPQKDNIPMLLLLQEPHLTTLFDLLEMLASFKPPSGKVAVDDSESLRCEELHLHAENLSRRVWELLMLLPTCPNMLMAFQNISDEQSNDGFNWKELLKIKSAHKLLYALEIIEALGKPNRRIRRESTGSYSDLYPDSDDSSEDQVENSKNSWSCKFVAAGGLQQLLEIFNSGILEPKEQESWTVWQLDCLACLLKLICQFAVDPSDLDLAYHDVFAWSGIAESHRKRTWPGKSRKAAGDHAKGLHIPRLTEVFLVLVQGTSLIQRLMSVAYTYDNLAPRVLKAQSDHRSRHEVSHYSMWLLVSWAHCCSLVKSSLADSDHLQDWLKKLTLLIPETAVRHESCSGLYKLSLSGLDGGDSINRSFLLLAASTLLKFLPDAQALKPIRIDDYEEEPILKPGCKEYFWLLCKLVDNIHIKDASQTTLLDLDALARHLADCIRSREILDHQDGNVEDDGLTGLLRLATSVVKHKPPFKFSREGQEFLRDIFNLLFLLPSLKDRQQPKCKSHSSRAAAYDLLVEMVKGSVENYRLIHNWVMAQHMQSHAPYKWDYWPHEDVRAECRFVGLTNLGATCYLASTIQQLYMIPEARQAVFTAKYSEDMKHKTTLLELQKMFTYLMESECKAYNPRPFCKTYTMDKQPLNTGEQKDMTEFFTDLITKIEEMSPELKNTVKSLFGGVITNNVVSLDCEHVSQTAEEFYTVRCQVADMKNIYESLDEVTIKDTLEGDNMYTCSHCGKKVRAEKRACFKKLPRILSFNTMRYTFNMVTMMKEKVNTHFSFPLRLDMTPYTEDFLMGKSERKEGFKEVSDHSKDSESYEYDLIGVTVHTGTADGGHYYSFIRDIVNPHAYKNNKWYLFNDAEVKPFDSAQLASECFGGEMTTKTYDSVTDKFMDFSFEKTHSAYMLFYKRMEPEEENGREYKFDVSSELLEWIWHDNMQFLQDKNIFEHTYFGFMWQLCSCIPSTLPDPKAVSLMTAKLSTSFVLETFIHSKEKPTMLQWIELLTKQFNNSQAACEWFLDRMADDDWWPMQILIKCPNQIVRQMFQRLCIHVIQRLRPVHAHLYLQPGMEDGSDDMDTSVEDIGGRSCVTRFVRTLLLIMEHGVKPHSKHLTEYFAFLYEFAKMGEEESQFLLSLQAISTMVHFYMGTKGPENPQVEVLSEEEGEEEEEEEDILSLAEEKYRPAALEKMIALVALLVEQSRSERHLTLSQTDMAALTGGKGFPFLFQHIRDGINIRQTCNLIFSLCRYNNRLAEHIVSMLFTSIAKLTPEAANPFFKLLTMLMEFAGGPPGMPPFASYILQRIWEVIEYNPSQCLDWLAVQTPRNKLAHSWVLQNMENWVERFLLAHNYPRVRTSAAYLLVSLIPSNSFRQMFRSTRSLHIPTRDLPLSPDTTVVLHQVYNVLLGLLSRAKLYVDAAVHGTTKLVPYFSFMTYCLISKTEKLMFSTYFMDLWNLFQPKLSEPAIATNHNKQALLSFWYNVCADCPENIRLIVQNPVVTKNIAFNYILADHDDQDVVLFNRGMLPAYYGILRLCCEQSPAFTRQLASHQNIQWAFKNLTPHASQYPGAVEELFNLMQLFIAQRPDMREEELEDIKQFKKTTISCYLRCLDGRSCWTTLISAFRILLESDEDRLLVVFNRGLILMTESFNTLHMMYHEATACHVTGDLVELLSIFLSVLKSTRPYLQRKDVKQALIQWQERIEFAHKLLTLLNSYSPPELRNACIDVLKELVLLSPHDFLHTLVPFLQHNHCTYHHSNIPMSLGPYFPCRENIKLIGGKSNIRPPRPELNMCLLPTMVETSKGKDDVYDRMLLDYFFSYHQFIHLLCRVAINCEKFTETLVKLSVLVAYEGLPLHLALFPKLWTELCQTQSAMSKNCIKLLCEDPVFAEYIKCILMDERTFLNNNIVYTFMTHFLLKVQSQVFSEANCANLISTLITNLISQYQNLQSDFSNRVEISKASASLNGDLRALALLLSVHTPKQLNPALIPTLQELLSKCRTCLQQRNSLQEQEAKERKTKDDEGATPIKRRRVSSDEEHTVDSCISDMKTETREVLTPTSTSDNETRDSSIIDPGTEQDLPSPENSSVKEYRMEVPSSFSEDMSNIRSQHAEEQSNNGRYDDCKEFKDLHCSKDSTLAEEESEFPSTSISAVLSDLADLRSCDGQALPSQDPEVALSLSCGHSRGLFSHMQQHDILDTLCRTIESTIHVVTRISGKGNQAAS

Cc1ccc(N(CCC#N)C(=O)CCl)cc1C
inactive: [1] -0.0882 | [2] -0.062 | [3] -0.15 | [4] 0.18 | [5] 0.0498
